Article PMC7862700, “An all-to-all approach to the identification of sequence-specific readers for epigenetic DNA modifications on cytosine”

Tests used:
Assay in all cases: DAPPL (digital affinity profiling via proximity ligation, sequencing); 10 mM Tris-HCl pH 7.5, 50 mM NaCl, 1 mM DTT, 4% glycerol, room temperature, 30 min; GST-TFs on glutathione beads, 16-mer random dsDNA library, 0.1% formaldehyde crosslink after washing; high values mean tight binding
[1] = biological target: T1, FLI1 (Homo sapiens, UniProt Q01543 1-452); settings: protein: recombinant; tags: N-terminal GST; dsDNA, one strand shown
T1 sequence: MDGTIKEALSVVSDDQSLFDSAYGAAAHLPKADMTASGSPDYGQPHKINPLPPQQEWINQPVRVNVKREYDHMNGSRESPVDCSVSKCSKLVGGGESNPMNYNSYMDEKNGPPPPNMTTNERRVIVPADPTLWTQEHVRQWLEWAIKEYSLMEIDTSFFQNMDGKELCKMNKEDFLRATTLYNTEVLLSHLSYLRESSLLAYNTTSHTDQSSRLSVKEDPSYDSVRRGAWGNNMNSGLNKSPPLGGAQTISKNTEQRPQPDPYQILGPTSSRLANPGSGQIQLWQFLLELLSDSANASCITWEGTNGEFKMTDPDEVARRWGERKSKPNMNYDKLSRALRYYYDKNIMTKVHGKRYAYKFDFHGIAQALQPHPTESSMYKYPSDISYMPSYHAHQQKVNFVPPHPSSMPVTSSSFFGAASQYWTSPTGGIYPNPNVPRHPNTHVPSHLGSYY
Method in brief: (§1)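 A tag-only sample was pooled with DNA-barcoded human transcription factors that had been expressed in yeast as GST fusions and captured on glutathione beads. The pools were incubated for 30 min at room temperature with 200 nmole of a random double-stranded 16-mer DNA library in Tris/NaCl/DTT/glycerol buffer, then washed, crosslinked with 0.1% formaldehyde, proximity-ligated (BsaI/T4 ligase, 1 h, 37 °C), PCR-amplified and sequenced on an Illumina NextSeq500. Binding signal is each hexamer's read frequency for a factor divided by its frequency for the tag-only sample.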

[2] = biological target: T2, ELK1 (Homo sapiens, UniProt P19419 1-428); settings: protein: recombinant; tags: N-terminal GST; dsDNA, one strand shown
T2 sequence: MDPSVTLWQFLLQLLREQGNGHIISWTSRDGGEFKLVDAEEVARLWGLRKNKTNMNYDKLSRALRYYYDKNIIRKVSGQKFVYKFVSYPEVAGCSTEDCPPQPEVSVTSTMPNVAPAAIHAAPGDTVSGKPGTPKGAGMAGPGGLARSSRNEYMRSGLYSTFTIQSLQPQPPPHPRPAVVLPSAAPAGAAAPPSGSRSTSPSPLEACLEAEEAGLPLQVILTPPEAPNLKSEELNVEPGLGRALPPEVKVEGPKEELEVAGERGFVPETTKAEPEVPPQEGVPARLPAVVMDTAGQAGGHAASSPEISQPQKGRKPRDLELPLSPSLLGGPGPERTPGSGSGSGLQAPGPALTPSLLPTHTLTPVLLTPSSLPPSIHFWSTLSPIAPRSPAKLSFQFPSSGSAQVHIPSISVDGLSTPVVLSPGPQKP
Method in brief: as §1

[3] = biological target: T3, GABPA (Homo sapiens, UniProt Q06546 1-454); settings: protein: recombinant; tags: N-terminal GST; dsDNA, one strand shown
T3 sequence: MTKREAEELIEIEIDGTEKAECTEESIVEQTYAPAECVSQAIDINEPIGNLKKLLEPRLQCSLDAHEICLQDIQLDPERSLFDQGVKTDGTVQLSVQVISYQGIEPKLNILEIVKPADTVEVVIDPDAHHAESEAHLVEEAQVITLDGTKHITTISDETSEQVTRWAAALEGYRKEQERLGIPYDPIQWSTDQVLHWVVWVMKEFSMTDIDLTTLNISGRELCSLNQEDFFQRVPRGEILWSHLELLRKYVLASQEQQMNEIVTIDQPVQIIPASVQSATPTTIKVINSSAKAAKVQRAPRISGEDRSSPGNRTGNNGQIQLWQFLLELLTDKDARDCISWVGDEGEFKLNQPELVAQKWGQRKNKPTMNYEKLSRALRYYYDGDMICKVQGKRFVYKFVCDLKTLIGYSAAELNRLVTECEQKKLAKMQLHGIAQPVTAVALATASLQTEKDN
Method in brief: as §1

[4] = biological target: T4, ERG (Homo sapiens, UniProt P11308 1-479); settings: protein: recombinant; tags: N-terminal GST; dsDNA, one strand shown
T4 sequence: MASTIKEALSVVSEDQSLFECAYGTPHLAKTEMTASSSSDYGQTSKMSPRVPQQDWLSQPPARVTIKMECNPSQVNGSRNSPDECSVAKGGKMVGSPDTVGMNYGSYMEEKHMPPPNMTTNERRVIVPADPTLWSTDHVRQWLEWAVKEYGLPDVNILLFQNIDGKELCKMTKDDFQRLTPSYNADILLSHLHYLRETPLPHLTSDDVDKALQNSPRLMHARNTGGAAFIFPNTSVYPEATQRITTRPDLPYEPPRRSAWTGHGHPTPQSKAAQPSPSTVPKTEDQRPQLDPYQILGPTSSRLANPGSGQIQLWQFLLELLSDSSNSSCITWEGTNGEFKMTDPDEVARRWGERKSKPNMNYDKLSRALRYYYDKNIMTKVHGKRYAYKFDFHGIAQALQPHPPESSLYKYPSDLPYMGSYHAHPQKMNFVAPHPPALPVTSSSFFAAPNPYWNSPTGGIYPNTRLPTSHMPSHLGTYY
Method in brief: as §1

[5] = biological target: ELF1 (Homo sapiens, UniProt P32519 1-619); settings: protein: recombinant; tags: N-terminal GST; dsDNA, one strand shown
Chain of ELF1 (P32519 whole entry): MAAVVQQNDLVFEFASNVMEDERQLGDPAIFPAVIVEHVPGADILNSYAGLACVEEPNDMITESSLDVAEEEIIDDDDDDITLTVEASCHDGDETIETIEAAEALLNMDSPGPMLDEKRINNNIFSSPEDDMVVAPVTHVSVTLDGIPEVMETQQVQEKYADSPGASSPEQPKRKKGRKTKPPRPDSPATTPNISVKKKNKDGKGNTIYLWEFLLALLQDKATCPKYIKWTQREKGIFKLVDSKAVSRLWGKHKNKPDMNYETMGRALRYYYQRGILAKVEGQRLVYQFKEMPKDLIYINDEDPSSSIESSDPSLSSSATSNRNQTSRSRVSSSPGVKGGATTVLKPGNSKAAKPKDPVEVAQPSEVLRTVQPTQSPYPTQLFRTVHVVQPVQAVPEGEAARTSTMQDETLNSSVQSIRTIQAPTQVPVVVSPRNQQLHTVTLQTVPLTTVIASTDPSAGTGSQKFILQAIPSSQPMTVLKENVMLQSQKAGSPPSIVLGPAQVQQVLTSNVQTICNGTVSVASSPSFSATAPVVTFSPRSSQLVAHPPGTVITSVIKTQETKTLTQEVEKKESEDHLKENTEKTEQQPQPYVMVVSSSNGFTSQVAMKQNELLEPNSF
Method in brief: as §1

[6] = biological target: T5, EHF (Homo sapiens, UniProt Q9NZC4 1-300); settings: protein: recombinant; tags: N-terminal GST; dsDNA, one strand shown
T5 sequence: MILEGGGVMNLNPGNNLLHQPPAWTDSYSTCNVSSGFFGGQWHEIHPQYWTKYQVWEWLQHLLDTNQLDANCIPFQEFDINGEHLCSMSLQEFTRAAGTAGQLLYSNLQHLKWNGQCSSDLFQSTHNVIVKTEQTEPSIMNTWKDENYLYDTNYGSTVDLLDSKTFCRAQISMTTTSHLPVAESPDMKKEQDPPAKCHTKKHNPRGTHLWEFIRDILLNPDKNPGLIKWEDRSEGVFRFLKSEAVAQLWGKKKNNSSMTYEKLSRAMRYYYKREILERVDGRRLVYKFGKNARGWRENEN
Method in brief: as §1

[7] = biological target: SPI1 (Homo sapiens, UniProt P17947 1-270); settings: protein: recombinant; tags: N-terminal GST; dsDNA, one strand shown
Method in brief: as §1

[8] = biological target: SPIB (Homo sapiens, UniProt Q01892 1-262); settings: protein: recombinant; tags: N-terminal GST; dsDNA, one strand shown
Chain of SPIB (Q01892 whole entry): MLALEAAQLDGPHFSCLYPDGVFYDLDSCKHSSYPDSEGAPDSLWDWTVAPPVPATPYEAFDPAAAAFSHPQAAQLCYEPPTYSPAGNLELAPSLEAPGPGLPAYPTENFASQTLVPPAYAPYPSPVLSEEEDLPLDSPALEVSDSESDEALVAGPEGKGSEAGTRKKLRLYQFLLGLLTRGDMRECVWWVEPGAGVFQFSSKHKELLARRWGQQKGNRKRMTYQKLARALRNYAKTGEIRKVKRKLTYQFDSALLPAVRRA
Method in brief: as §1

[9] = biological target: T6, ELK3 (Homo sapiens, UniProt P41970 1-407); settings: protein: recombinant; tags: N-terminal GST; dsDNA, one strand shown
T6 sequence: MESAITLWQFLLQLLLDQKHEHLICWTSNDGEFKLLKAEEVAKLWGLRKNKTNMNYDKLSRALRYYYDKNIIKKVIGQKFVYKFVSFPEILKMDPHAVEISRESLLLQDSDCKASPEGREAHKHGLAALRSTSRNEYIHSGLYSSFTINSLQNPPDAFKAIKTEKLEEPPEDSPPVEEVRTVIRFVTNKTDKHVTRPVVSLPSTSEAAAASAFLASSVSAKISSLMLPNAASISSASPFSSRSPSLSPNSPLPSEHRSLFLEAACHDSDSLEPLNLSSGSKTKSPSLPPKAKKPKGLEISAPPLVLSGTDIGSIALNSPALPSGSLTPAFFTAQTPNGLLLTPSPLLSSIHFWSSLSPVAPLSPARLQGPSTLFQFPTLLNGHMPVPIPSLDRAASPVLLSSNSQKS
Method in brief: as §1

[10] = biological target: T7, FEV (Homo sapiens, UniProt Q99581 1-238); settings: protein: recombinant; tags: N-terminal GST; dsDNA, one strand shown
T7 sequence: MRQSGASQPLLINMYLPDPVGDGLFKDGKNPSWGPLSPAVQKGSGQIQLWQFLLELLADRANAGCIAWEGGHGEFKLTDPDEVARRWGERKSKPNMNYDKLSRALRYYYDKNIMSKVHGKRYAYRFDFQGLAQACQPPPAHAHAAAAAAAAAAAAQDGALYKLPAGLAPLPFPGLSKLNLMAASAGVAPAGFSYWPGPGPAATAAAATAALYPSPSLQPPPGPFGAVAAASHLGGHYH
Method in brief: as §1

[11] = biological target: ETV5 (Homo sapiens, UniProt P41161 1-510); settings: protein: recombinant; tags: N-terminal GST; dsDNA, one strand shown
Chain of ETV5 (P41161 whole entry): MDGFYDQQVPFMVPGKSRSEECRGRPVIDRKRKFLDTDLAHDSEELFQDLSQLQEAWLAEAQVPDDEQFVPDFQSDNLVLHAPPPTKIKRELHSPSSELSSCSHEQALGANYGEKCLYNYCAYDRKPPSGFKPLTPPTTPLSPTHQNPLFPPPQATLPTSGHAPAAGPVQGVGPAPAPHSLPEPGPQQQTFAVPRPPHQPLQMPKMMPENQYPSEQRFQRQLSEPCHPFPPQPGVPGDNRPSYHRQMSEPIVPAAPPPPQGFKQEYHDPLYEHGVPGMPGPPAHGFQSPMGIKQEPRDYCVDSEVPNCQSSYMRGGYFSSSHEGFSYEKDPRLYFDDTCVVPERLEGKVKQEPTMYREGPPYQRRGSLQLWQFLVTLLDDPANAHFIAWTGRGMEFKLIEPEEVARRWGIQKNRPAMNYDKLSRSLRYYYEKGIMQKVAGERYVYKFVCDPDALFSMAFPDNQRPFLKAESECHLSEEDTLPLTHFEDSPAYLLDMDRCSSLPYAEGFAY
Method in brief: as §1

[12] = biological target: HSF1 (Homo sapiens, UniProt Q00613 1-529); settings: protein: recombinant; tags: N-terminal GST; chain copies: 3; dsDNA, one strand shown
Chain of HSF1 (Q00613 whole entry): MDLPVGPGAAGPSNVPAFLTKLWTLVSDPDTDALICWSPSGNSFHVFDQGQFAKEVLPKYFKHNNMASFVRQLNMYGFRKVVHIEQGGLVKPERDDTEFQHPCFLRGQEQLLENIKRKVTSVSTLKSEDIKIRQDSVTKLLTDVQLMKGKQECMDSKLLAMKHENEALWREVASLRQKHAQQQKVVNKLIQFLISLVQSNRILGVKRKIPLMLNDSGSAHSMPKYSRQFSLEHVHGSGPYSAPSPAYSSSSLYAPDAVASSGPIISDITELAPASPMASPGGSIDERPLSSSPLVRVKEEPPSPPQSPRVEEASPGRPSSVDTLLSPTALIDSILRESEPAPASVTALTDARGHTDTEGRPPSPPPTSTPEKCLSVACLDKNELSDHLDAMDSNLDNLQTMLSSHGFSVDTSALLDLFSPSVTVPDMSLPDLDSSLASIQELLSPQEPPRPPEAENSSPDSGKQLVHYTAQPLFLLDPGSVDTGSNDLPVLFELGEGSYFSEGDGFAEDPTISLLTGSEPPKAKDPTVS
Method in brief: as §1

[13] = biological target: T8, SPIC (Homo sapiens, UniProt Q8N5J4 1-248); settings: protein: recombinant; tags: N-terminal GST; dsDNA, one strand shown
T8 sequence: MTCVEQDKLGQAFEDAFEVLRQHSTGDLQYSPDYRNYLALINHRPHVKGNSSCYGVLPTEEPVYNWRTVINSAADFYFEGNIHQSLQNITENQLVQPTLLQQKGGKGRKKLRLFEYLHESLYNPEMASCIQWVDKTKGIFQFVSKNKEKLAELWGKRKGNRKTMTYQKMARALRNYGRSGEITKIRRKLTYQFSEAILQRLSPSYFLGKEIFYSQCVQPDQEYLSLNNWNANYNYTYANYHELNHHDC
Method in brief: as §1

[14] = biological target: ELF4 (Homo sapiens, UniProt Q99607 1-663); settings: protein: recombinant; tags: N-terminal GST; dsDNA, one strand shown
Chain of ELF4 (Q99607 whole entry): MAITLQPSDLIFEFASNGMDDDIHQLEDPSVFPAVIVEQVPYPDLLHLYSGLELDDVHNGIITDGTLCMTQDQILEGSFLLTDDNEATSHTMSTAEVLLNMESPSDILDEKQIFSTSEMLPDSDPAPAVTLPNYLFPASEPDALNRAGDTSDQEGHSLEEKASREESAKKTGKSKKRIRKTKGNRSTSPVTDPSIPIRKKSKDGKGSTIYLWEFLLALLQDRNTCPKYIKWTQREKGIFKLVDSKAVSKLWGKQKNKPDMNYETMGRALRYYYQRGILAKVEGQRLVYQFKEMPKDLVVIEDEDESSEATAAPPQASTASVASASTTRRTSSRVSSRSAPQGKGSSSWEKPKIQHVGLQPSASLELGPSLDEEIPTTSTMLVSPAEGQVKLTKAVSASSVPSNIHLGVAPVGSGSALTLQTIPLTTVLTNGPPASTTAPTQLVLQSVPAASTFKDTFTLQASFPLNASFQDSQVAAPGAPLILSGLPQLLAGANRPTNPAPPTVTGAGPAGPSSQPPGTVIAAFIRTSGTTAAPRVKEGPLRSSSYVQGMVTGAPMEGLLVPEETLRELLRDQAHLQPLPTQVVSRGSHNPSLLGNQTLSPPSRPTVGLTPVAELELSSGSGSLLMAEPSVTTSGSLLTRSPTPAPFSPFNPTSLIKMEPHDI
Method in brief: as §1

[15] = biological target: T9, ELK4 (Homo sapiens, UniProt P28324-2 1-405); settings: protein: recombinant; tags: N-terminal GST; dsDNA, one strand shown
T9 sequence: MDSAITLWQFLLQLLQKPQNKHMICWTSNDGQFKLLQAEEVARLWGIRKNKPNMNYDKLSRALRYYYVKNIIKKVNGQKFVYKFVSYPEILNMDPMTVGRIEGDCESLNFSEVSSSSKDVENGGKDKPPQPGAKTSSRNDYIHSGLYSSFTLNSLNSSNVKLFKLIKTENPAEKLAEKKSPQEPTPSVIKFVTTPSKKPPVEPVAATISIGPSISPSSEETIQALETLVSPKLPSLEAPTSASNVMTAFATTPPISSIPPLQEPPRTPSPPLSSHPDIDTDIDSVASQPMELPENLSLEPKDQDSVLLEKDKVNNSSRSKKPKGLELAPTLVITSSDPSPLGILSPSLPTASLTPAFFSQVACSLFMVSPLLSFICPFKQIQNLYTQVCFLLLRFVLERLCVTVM
Method in brief: as §1

[16] = biological target: T10, ETV2 (Homo sapiens, UniProt O00321 1-342); settings: protein: recombinant; tags: N-terminal GST; dsDNA, one strand shown
T10 sequence: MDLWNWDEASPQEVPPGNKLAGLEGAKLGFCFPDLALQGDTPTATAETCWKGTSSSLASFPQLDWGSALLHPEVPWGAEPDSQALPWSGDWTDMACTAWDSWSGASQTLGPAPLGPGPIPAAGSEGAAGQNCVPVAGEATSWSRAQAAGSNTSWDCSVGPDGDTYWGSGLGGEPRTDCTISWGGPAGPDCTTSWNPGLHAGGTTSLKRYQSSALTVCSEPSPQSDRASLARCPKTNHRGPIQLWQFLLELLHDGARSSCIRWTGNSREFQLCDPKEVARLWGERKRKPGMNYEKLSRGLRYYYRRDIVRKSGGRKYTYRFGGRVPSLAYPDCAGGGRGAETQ
Method in brief: as §1

[17] = biological target: T11, ELF3 (Homo sapiens, UniProt P78545 1-371); settings: protein: recombinant; tags: N-terminal GST; dsDNA, one strand shown
T11 sequence: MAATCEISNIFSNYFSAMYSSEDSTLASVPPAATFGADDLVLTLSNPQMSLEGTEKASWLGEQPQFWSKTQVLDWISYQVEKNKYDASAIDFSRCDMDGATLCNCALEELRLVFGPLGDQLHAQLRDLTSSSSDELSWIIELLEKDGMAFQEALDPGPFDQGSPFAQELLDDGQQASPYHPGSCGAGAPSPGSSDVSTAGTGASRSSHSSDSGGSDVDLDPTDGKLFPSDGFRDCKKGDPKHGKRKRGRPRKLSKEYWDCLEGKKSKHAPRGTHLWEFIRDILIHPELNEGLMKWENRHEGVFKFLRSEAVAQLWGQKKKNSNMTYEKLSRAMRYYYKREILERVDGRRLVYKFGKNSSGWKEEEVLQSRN
Method in brief: as §1

[18] = biological target: CRX (Homo sapiens, UniProt O43186 1-299); settings: protein: recombinant; tags: N-terminal GST; dsDNA, one strand shown
Chain of CRX (O43186 whole entry): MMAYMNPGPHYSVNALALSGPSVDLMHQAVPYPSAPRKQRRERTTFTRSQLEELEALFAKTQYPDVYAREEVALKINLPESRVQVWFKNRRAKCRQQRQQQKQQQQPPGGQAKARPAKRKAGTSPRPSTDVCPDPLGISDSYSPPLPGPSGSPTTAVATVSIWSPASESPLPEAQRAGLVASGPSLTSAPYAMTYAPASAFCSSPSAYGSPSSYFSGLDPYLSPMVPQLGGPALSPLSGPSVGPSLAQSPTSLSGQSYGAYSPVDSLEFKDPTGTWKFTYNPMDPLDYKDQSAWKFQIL
Method in brief: as §1

[19] = biological target: ETV1 (Homo sapiens, UniProt P50549 1-477); settings: protein: recombinant; tags: N-terminal GST; dsDNA, one strand shown
Chain of ETV1 (P50549 whole entry): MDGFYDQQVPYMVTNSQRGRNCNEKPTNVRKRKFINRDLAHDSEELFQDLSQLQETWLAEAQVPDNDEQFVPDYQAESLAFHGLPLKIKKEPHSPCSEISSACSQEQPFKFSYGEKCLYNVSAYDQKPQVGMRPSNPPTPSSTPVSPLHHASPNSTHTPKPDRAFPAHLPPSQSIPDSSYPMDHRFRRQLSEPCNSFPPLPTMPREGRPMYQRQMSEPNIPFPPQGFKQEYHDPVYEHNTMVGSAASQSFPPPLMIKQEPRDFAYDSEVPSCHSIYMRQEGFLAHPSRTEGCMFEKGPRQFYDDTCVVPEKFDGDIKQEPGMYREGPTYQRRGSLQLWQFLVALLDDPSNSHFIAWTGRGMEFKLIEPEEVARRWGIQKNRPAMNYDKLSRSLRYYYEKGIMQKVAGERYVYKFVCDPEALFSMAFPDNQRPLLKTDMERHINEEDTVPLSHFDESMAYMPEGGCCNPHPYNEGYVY
Method in brief: as §1

TATCAC
binding signal [1]: 1.33 fold enrichment (6-mer frequency, TF over GST control) | binding signal [2]: 1.25 fold enrichment (6-mer frequency, TF over GST control) | binding signal [3]: 1.04 fold enrichment (6-mer frequency, TF over GST control) | binding signal [4]: 1.17 fold enrichment (6-mer frequency, TF over GST control) | binding signal [5]: 1.3 fold enrichment (6-mer frequency, TF over GST control) | binding signal [6]: 1.19 fold enrichment (6-mer frequency, TF over GST control) | binding signal [7]: 1.28 fold enrichment (6-mer frequency, TF over GST control) | binding signal [8]: 1.22 fold enrichment (6-mer frequency, TF over GST control) | binding signal [9]: 1.23 fold enrichment (6-mer frequency, TF over GST control) | binding signal [10]: 1.21 fold enrichment (6-mer frequency, TF over GST control) | binding signal [11]: 1.24 fold enrichment (6-mer frequency, TF over GST control) | binding signal [12]: 1.14 fold enrichment (6-mer frequency, TF over GST control) | binding signal [13]: 1.17 fold enrichment (6-mer frequency, TF over GST control) | binding signal [14]: 1.24 fold enrichment (6-mer frequency, TF over GST control) | binding signal [15]: 1.18 fold enrichment (6-mer frequency, TF over GST control) | binding signal [16]: 1.34 fold enrichment (6-mer frequency, TF over GST control) | binding signal [17]: 1.25 fold enrichment (6-mer frequency, TF over GST control) | binding signal [18]: 1.35 fold enrichment (6-mer frequency, TF over GST control) | binding signal [19]: 1.17 fold enrichment (6-mer frequency, TF over GST control)
